# Measurements published in PubChem BioAssay (NCI).
# This is part of a sample that, as a whole, favours compounds with a hit. Of some 83,000 tested, about 20% had one in any assay.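 In brief: 96-well plates, 48 h treatment, single concentration, percent growth endpoint.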 Unmarked numbers belong to inactive results. Calls of active or inactive are those of the source. The calls were made as follows: active = growth percent below 10; inactive = the rest.
# Experiments:
# Assay in all cases: NCI-60 one-dose screen, 48 h (100 = growth as untreated, 0 = no growth, -100 = all killed)
# Conditions in all cases: 10 µM unless noted
# T-47D breast = tested on: T-47D breast
# MDA-MB-435 melanoma = tested on: MDA-MB-435 melanoma
# SW-620 colon = tested on: SW-620 colon
# MCF7 breast = tested on: MCF7 breast
# HCT-116 colon = tested on: HCT-116 colon
# HCC-2998 colon = tested on: HCC-2998 colon
# KM12 colon = tested on: KM12 colon
Structure (SMILES),growth (T-47D breast) [%],growth (MDA-MB-435 melanoma) [%],growth (SW-620 colon) [%],growth (MCF7 breast) [%],growth (HCT-116 colon) [%],growth (HCC-2998 colon) [%],growth (KM12 colon)
COc1ccc(C2c3sc4c(C)cccc4c3Oc3nc(CC(=O)Nc4ccccc4)[nH]c(=O)c32)cc1 (stereo not given),84.4,33.7,74.9,55.6,73.6,93.8,92.7%
NC/C(=C/F)COc1ccc2nc(NCc3cccnc3)oc2c1,103,102,96.7,89.3,96.4,117,103%
O=C(O)c1cn(C2CC2)c2cc(N3CCN(C(=O)CN4C(=O)CSC4=O)CC3)c(F)cc2c1=O,106,98.6,100,98.8,98.8,115,101%
Nc1ncc(-c2ccc3ncnc(N4CCc5cc(F)c(Cl)cc54)c3c2)cn1,13.5,27.1,40.7,11.9,20.5,31.6,50.6%
C=C(C)[C@@H]1CC[C@]2(COCCCNCCC#N)CC[C@]3(C)[C@H](CC[C@@H]4[C@@]5(C)CC[C@H](OCCCNCCC#N)C(C)(C)[C@@H]5CC[C@]43C)[C@@H]12,53.3,56.4,64.7,32.5,24.7,31.8,64.4%
Nc1nc(Nc2ccccc2SSc2ccccc2Nc2nc(N)nc(-c3ccccc3)n2)nc(-c2ccccc2)n1,74.7,90.6,70.5,68.3,61.3,110,22.1%
COc1ccc(/C(N)=N/C(N)=N/c2nc3ccccc3s2)cc1,80.4,20.3,65.4,71.2,79.6,91.9,-11.5% (active)
N/C(=N\C(N)=N\c1nc2ccccc2s1)c1ccc2ccccc2c1,79.2,88.9,110,79.3,63.5,116,59.5%
Oc1[nH]c2ccccc2c1Nn1c(N=N/C=c2/ccc3c(c2)C=NN=3)n[nH]c1=S,99,103,99,77.1,104,118,93.3%
Nn1c(N/N=C/c2nc3ccccc3s2)n[nH]c1=S,108,110,105,93.7,107,123,102%
